Sampled rows, rich in hits. Any-hit rate of the full collection: about 15%.
DT40 TDP1 no CPT: qHTS for Inhibitors of human tyrosyl-DNA phosphodiesterase 1 (TDP1): qHTS in cells in absence of CPT; DT40 Tdp1-/- hTDP1 cells, no CPT, ATP luminescence, 48 h; Potency, µM (doses to about 46.2 µM), without a hit: at the highest dose activity change, negative = growth inhibition, actives largely listed as inhibitors; 420,000 tested, 15% active; AID 686978, 2013; further: nearly all actives have a fitted effect of over 55% in size
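Readout: luminescence from CellTiter-Glo after 30 min in the dark at RT. Cells: DT40 Tdp1-/- with stable hTDP1, 400/well. Exposure: compounds alone, ≥48 hr, 37 °C.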
ELG1 repair inh: ELG1-dependent DNA repair inhibition. HEK293T ELG1-luciferase reporter, luminescence, 16 h; DNA damage induced by 5-fluorouridine. Potency, µM (top dose mostly 46.1 µM), inactives show top-dose activity change, negative = inhibition, usual class: inhibitors. 330,000 tested, 2.3% active. AID 504467; further: nearly all actives have a fitted effect of over 55% in size
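Reporter activity after DNA damage by 5-fluorouridine is monitored. Compound-treated cells incubate 16 hr at 37 °C, then ONE-Glo is added for 30 min before luminescence reading.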
RORgamma inh: inhibitors of mouse ROR gamma transcriptional activity; 310,000 tested, 5.4% active; P51450; Drosophila S2 Gal4-RORgamma UAS-luciferase reporter, 20 h; AID 2551; Potency, µM (doses to about 53.6 µM), without a hit: at the top dose activity change, negative = inhibition, usual class: inhibitors; further: nearly all actives have a fitted effect of over 60% in size
Target sequence (P51450 whole entry, looked up, the tested form may be a part): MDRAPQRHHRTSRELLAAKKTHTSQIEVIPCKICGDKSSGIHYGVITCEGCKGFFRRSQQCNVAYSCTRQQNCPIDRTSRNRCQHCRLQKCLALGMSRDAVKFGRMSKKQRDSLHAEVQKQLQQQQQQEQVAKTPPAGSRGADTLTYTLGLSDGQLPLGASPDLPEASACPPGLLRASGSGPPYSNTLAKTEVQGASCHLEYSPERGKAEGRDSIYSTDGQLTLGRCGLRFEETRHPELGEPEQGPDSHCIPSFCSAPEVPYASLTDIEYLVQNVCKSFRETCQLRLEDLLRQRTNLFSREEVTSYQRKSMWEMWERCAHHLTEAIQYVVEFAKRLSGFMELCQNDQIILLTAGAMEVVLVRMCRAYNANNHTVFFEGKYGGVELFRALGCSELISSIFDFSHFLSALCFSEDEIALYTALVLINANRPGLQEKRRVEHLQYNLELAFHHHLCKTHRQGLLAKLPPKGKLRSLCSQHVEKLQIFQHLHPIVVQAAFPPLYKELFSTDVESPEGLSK
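In this cell-based reporter format, copper sulfate (700 uM final) drives Gal4–ROR gamma fusion expression from a metallothionein promoter in Drosophila Schneider cells; compounds preincubated 1 hr, reporter read after 20 hr at ambient temperature.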
12-LOX inh: ALOX12 (human) lipoxygenase inhibition | P18054 | purified 12hLO, xylenol orange hydroperoxide absorbance | Potency, µM (titrated, usually from 108 µM), inactives show top-dose activity change, negative = inhibition, usual class: inhibitors | 580,000 tested, 1.1% active | AID 1671190
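Purified human 12hLO (150 nM final) in 25 mM Hepes, 0.01% Triton X-100, pH 7.0 was preincubated 15 min at room temperature with compound. Then 40 uM arachidonic acid was added, 30 min. Hydroperoxide was read by Fe-XO absorbance ratio 573/405 nm.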
Gal4-VP16 FLuc: counter-screen for ROR gamma inhibitors: Gal4-VP16 reporter; Drosophila S2 Gal4-VP16 UAS-luciferase, luminescence, 20 h; Potency, µM (titrated, usually from 53.6 µM), inactives show top-dose activity, negative = inhibition, usual class: inhibitors; 310,000 tested, 3.5% active;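 further: Gal4-VP16 expression switched on by copper sulfate through the metallothionein promoter; nearly all actives have a fitted effect of over 50% in size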
DT40 TDP1 CPT: DT40-hTDP1 cell growth loss with CPT. chicken DT40 Tdp1-/-;hTDP1 cells + 20 nM CPT, ATP luminescence, 48 h. Potency, µM (doses to about 46.2 µM), without a hit: at the highest dose activity change, negative = growth inhibition, most hits filed as inhibitors. 420,000 tested, 12% active; further: nearly all actives have a fitted effect of over 55% in size
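Cell growth measured by CellTiter-Glo luminescence after a minimum 48 h, 37 C compound exposure with 20 nM CPT in Tdp1-knockout DT40 cells stably expressing hTDP1, seeded 400/well; qHTS titration format.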
An asterisk follows results filed as active; [ ] = remark or other dose. The call rests on the fitted dose curve; in most records, active means well fitted curve in the direction sought with a large enough effect; inconclusive means small, poorly fitted or top-dose-only effect, or another doubt; inactive means no such curve, though single readings can be large; an effect the other way counts as inactive or inconclusive. On the % scale 0 is the no-effect control and ±100 the full control effect; potency means the concentration at half of the fitted maximal effect.

What do the screens show for `CCOC(=O)c1csc(C)c1-c1ccccc1`?
12-LOX inh: 3%

Results for COc1ccccc1NC(=O)C1CCCN(c2nnc(C)c3c(C)n(-c4ccccc4)nc23)C1 (stereo not drawn) ?
DT40 TDP1 no CPT: 8.2µM*; 12-LOX inh: -14%; DT40 TDP1 CPT: 16µM*

Results for COc1ccccc1-n1cc2c(c1-c1ccc(C)cc1)c(=O)n(C)c(=O)n2C ?
12-LOX inh: -28%

What do the screens show for `CC(Cc1c[nH]c2ccccc12)NC(=O)CNc1nc(Cl)nc2nc[nH]c12` (stereo not drawn)?
12-LOX inh: 3%

Results for COc1ccc2c(c1)-c1nc(/N=C/c3c(O)ccc4ccccc34)sc1CC2 ?
DT40 TDP1 no CPT: inconclusive; ELG1 repair inh: 17%; RORgamma inh: 16µM*; 12-LOX inh: inconclusive; Gal4-VP16 FLuc: inconclusive; DT40 TDP1 CPT: inconclusive

What do the screens show for `Cc1ccc2nc(/N=C(\N)NC(=O)N3c4ccccc4Sc4ccccc43)nc(C)c2c1`?
DT40 TDP1 no CPT: 9.2µM*; ELG1 repair inh: -7%; RORgamma inh: 6%; 12-LOX inh: inconclusive; Gal4-VP16 FLuc: 7%; DT40 TDP1 CPT: inconclusive

How did O=C(C1CCN(Cc2ccc(F)cc2)CC1)N(CCO)Cc1ccccc1 do in these assays?
DT40 TDP1 no CPT: -17%; ELG1 repair inh: 11%; RORgamma inh: -23%; 12-LOX inh: -8%; Gal4-VP16 FLuc: -5%; DT40 TDP1 CPT: -3%

Results for CCOc1ccccc1NC(=O)Cc1c(C)[nH]n(-c2nc(-c3ccc(Cl)cc3)cs2)c1=O ?
12-LOX inh: 39%

Results for CC(=O)Nc1ccc(SCCN2CC[C@@H](C(C)(C)C)CCC2=O)cc1 ?
DT40 TDP1 no CPT: 13µM*; ELG1 repair inh: -29%; 12-LOX inh: -64%; DT40 TDP1 CPT: inconclusive

What do the screens show for `CC(=O)Nc1ccc(S(=O)(=O)NCCSCc2ccc(Cl)cc2Cl)cc1`?
DT40 TDP1 no CPT: 18µM*; ELG1 repair inh: inconclusive; RORgamma inh: 15%; 12-LOX inh: 0%; Gal4-VP16 FLuc: inconclusive; DT40 TDP1 CPT: inconclusive

Results for COc1cc(NC(=O)c2cccc([N+](=O)[O-])c2)ccc1NC(=O)c1cc2ccccc2o1 ?
DT40 TDP1 no CPT: 8.2µM*; ELG1 repair inh: -4%; RORgamma inh: 3%; 12-LOX inh: 9%; Gal4-VP16 FLuc: 0%; DT40 TDP1 CPT: inconclusive

What do the screens show for `CC1(C(=O)NCc2ccc(F)c(F)c2)Cc2c(-c3cccc(C(F)(F)F)c3)ccnc2O1` (stereo not drawn)?
DT40 TDP1 no CPT: 16µM*; 12-LOX inh: -27%; DT40 TDP1 CPT: 16µM*

Results for CCn1cc(C(=O)NCc2ccccc2OC)c(=O)c2cc(S(=O)(=O)N3CCCCC3)ccc21 ?
DT40 TDP1 no CPT: inconclusive; 12-LOX inh: -26%; DT40 TDP1 CPT: 18µM*

How did CCOC(=O)Cc1nc2ccccc2o1 do in these assays?
ELG1 repair inh: inconclusive; RORgamma inh: 13%; Gal4-VP16 FLuc: -4%

How did COc1cccc(/C=C/c2nc(C#N)c(N3CCCCC3)o2)c1 do in these assays?
DT40 TDP1 no CPT: 23µM*; 12-LOX inh: 0%; DT40 TDP1 CPT: 21µM*

Source: PubChem (National Center for Advancing Translational Sciences (NCATS))
